Residual activity data for three molecules are collected here from ChEMBL document CHEMBL2218924, “A broad activity screen in support of a chemogenomic map for kinase signalling research and drug discovery” (Biochem J, 2013).

The residual activity is the signal under treatment as a percentage of the control signal.

Experiment [1] has as its target Homeodomain-interacting protein kinase 3 (Homo sapiens) (UniProt Q9H422). The note with it: at 10 µM.
Experiment [2] has as its target T1, Serine/threonine-protein kinase haspin (Homo sapiens) (UniProt Q8TF76).
T1 sequence (whole entry): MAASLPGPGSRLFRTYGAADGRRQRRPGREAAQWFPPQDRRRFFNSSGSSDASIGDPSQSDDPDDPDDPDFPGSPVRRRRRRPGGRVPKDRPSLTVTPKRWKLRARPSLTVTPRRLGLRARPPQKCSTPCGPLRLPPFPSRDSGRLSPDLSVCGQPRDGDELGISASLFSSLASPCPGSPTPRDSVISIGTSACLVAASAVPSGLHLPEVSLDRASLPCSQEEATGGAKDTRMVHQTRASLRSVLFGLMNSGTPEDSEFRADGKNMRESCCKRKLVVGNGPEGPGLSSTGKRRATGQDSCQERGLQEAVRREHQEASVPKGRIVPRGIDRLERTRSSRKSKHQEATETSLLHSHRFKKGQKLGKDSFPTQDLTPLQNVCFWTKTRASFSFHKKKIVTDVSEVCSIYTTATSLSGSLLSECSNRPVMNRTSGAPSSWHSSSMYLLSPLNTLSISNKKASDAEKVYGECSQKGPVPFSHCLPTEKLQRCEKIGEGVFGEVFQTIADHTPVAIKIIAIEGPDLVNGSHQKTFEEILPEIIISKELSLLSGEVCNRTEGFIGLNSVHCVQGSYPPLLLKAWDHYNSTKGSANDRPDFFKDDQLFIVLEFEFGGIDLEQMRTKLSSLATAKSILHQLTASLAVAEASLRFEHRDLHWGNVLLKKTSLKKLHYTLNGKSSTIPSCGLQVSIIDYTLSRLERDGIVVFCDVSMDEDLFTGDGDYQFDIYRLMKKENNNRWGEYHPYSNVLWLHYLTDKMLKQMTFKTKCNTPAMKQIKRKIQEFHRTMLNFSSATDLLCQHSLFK
The note with it: at 1 µM.

In experiment [3] the target is T1, Serine/threonine-protein kinase haspin (Homo sapiens). The settings on record: at 10 µM.
For experiment [4], the target named is Tyrosine-protein kinase HCK (Homo sapiens) (UniProt P08631). The settings on record: at 1 µM.
Experiment [5] has the same target. The settings on record: at 10 µM.
Experiment [6] has the same target. The settings on record: at 1 µM. The source holds these as a separate data set.
For experiment [7] the target is unchanged. The settings on record: at 10 µM. This is another data set of the same source.
Experiment [8] deals with Insulin-like growth factor 1 receptor (Homo sapiens) (UniProt P08069). The settings on record: at 10 µM.
Experiment [9] addresses T2, Protein kinase C zeta type (Homo sapiens) (UniProt Q05513).
T2 sequence (whole entry): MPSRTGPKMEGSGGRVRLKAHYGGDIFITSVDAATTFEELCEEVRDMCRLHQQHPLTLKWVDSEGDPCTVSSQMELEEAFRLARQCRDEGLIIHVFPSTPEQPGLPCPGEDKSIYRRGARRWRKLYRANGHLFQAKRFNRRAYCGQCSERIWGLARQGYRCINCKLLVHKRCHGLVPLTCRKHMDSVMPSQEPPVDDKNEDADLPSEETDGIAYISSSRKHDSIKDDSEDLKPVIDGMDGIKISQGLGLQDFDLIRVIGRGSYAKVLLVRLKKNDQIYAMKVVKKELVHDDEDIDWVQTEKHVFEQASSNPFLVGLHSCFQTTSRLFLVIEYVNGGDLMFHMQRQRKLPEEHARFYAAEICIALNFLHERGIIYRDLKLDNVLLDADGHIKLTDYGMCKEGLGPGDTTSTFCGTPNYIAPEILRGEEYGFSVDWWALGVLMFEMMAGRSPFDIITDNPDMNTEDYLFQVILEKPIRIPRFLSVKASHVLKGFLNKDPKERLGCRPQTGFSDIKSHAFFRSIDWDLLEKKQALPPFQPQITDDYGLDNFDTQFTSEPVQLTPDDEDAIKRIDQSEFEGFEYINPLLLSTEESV
The settings on record: at 10 µM.

For experiment [10], the target named is Protein kinase C eta type (Homo sapiens) (UniProt P24723). The settings on record: at 1 µM.
Experiment [11] has the same target. The settings on record: at 10 µM.
Experiment [12] deals with Protein kinase C theta type (Homo sapiens) (UniProt Q04759). The note with it: at 1 µM.
For experiment [13] the target is unchanged. The note with it: at 10 µM.
Experiment [14] addresses T3, Protein kinase C iota type (Homo sapiens) (UniProt P41743).
T3 sequence (whole entry): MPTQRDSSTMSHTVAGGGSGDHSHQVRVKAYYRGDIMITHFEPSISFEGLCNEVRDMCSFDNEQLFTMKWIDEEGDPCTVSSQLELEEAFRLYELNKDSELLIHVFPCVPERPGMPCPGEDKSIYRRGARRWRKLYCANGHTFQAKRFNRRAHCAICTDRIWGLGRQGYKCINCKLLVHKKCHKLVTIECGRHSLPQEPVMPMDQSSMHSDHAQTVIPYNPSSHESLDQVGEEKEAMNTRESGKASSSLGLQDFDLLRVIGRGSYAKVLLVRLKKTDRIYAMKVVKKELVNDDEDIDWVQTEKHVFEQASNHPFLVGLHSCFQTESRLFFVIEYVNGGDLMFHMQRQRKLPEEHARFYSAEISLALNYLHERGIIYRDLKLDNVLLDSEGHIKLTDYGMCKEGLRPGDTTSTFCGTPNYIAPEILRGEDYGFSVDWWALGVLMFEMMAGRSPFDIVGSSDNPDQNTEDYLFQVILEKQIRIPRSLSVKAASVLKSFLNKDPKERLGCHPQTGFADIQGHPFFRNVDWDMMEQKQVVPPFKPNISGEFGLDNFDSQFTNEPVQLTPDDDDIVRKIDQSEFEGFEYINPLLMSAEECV
The settings on record: at 1 µM.

The target in experiment [15] is T3, Protein kinase C iota type (Homo sapiens). The settings on record: at 10 µM.
The target in experiment [16] is T4, Serine/threonine-protein kinase D1 (Homo sapiens) (UniProt Q15139).
T4 sequence (whole entry): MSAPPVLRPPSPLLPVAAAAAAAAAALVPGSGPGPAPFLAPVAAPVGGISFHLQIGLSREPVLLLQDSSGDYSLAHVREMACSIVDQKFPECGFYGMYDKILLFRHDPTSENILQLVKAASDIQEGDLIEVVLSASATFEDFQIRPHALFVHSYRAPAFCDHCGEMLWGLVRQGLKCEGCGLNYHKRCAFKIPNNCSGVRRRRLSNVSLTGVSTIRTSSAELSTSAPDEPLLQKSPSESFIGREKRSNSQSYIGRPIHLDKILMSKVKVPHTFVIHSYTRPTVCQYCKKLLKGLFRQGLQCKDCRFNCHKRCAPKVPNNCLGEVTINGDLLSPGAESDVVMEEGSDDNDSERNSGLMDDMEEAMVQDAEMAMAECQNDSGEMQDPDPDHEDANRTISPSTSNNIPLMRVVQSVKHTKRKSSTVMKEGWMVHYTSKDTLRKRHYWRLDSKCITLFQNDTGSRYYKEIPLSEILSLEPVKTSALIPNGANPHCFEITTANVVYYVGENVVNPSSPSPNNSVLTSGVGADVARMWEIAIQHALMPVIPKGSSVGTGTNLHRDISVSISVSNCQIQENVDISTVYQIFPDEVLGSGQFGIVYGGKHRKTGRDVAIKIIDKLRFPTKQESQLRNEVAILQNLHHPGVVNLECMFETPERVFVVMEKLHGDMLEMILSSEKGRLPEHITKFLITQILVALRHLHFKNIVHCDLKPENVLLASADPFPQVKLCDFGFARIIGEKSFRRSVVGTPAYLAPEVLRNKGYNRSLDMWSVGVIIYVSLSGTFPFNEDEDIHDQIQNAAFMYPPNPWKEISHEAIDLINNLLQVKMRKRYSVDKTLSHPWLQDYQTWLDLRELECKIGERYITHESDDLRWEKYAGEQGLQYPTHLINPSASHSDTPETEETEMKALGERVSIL
The settings on record: at 10 µM.

Experiment [17] addresses T4, Serine/threonine-protein kinase D1 (Homo sapiens). The note with it: at 1 µM.
Experiment [18] has as its target T5, Serine/threonine-protein kinase D2 (Homo sapiens) (UniProt Q9BZL6).
T5 sequence (whole entry): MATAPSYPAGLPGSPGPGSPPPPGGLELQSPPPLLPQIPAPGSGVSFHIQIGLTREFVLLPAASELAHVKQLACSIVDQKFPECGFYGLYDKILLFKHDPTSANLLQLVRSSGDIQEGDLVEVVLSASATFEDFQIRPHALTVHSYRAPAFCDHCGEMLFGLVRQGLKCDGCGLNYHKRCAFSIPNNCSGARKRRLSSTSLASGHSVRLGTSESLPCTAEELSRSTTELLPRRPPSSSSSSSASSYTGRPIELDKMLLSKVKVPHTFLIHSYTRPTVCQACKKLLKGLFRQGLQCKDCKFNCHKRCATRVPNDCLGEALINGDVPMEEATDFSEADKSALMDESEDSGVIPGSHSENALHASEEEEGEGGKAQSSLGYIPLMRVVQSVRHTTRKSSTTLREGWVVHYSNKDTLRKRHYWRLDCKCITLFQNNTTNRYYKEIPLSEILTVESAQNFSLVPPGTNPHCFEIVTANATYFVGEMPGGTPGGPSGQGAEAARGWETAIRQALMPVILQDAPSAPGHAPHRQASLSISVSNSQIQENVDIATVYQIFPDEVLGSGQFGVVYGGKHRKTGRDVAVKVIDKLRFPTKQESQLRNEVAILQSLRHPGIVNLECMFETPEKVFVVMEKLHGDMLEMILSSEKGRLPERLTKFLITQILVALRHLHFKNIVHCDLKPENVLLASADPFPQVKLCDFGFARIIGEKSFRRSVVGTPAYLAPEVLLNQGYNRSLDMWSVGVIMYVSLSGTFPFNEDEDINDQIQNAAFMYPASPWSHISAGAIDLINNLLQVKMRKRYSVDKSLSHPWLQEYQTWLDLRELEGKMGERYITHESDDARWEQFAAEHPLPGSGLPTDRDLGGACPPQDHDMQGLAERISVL
The note with it: at 1 µM.

Experiment [19] addresses T5, Serine/threonine-protein kinase D2 (Homo sapiens). The note with it: at 10 µM.
The target of experiment [20] is Insulin-like growth factor 1 receptor (Homo sapiens) (UniProt P08069). The settings on record: at 1 µM.

Chain of Protein kinase C eta type (Homo sapiens) (P24723 whole entry): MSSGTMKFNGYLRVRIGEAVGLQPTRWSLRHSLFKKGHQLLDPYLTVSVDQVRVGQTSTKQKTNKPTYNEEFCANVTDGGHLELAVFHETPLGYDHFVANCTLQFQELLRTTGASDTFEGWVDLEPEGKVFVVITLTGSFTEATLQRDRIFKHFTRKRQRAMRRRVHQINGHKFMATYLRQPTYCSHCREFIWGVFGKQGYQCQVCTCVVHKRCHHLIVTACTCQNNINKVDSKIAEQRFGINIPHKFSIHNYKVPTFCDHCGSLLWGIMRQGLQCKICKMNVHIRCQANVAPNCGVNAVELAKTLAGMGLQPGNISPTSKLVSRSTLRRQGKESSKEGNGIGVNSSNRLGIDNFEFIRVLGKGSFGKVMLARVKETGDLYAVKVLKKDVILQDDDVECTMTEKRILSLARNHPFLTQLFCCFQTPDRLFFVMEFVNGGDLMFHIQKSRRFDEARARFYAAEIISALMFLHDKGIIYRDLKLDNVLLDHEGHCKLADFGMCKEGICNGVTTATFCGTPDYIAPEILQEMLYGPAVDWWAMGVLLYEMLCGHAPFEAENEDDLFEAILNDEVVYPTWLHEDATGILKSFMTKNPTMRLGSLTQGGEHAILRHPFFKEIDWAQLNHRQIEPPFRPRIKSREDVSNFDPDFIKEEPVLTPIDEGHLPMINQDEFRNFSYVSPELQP
Chain of Protein kinase C theta type (Homo sapiens) (Q04759 whole entry, looked up): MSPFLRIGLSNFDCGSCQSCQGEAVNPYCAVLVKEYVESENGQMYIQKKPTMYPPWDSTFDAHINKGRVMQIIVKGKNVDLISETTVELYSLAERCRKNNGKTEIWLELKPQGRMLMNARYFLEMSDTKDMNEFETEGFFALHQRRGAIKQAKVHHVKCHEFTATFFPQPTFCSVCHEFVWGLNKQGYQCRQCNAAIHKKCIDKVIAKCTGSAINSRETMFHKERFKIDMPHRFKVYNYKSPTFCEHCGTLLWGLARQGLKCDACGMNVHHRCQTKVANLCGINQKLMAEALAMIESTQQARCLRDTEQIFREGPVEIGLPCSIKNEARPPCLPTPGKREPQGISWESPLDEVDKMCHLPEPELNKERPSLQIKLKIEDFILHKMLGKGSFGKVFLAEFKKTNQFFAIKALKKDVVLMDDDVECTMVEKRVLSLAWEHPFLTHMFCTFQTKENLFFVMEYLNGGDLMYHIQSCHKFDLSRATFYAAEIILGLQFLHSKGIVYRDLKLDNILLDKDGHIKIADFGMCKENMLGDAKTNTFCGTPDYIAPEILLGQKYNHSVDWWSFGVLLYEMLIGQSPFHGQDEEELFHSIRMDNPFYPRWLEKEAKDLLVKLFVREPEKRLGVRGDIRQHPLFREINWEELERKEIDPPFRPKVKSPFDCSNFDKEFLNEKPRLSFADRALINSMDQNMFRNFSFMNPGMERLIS
Chain of Homeodomain-interacting protein kinase 3 (Homo sapiens) (Q9H422 whole entry, looked up): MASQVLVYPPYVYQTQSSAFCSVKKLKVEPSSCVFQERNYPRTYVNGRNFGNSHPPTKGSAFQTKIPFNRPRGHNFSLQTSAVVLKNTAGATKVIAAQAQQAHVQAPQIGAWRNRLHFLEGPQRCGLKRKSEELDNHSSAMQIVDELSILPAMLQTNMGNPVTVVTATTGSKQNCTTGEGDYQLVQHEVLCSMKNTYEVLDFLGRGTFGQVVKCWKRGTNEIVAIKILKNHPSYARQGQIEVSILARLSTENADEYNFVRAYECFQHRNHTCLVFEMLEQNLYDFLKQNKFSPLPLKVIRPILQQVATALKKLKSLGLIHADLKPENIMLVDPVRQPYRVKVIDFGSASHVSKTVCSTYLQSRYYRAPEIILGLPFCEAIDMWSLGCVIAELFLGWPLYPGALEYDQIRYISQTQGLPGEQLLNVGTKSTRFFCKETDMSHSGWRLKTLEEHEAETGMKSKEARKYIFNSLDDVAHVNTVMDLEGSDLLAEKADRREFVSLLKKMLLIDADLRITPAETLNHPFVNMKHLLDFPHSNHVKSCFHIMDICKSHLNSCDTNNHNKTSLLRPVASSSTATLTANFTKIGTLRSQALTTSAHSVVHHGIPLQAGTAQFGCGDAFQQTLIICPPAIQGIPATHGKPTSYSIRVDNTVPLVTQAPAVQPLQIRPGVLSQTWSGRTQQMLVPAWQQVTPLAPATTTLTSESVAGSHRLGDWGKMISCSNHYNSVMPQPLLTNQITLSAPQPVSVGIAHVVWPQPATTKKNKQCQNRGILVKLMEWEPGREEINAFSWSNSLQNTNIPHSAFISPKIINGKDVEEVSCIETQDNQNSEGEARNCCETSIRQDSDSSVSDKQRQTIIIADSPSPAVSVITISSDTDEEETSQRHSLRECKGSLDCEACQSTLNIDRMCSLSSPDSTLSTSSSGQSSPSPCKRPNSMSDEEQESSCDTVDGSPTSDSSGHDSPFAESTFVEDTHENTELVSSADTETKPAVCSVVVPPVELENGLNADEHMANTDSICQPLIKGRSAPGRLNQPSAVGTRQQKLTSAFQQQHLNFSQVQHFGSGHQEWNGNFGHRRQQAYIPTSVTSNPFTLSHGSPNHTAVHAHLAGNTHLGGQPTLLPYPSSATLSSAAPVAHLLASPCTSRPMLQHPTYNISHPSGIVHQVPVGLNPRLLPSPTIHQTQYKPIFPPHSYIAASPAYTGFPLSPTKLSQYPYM
Chain of Tyrosine-protein kinase HCK (Homo sapiens) (P08631 2-526 limits assumed): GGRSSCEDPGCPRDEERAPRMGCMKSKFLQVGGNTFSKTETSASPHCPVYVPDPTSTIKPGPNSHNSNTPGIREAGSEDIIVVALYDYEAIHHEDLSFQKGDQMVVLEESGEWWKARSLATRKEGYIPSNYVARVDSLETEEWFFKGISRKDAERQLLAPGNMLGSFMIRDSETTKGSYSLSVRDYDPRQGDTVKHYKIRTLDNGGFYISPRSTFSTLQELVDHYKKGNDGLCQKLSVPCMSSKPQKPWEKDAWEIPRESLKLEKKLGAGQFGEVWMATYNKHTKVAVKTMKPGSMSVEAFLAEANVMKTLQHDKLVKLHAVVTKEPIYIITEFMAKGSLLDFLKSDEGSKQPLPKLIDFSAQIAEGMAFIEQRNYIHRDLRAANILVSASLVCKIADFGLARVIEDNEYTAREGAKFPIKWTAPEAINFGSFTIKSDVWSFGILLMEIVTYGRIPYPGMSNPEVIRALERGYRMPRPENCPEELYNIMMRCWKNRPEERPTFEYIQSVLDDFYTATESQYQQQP
Chain of Insulin-like growth factor 1 receptor (Homo sapiens) (P08069 31-736 limits assumed): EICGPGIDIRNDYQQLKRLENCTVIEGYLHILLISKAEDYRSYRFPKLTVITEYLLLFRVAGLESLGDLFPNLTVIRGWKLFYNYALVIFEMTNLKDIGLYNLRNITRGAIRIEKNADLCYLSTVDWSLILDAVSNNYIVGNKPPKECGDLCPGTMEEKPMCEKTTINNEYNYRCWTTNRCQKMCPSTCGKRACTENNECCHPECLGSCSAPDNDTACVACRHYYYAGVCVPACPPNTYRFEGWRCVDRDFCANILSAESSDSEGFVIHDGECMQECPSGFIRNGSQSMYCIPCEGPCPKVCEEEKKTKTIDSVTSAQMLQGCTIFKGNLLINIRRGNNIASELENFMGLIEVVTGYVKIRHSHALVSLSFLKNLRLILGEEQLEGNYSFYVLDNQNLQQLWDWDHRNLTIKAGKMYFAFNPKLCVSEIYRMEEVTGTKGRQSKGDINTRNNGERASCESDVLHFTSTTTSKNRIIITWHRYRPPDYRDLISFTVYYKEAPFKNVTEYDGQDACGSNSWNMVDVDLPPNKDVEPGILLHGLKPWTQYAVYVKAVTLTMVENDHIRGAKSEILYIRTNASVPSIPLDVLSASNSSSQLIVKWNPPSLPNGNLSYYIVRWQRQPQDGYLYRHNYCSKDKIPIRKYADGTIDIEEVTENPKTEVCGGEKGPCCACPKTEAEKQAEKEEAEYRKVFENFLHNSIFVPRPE
Chain of Insulin-like growth factor 1 receptor (Homo sapiens) (P08069 741-1367 limits assumed): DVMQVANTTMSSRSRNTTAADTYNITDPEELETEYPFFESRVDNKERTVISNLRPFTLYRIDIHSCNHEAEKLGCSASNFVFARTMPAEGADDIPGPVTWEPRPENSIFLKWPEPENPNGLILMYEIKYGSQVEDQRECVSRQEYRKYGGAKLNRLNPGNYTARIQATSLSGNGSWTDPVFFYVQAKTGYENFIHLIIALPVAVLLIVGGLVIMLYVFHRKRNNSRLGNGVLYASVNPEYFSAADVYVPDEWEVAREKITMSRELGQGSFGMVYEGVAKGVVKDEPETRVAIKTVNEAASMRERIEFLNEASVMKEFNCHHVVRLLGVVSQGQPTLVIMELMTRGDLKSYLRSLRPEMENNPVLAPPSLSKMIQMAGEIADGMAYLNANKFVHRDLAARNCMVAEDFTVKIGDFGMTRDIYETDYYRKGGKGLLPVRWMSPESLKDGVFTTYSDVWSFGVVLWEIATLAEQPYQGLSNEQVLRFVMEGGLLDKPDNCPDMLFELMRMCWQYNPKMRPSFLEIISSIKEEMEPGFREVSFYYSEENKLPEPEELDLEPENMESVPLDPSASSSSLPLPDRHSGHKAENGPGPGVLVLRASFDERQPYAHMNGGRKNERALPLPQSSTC

As for `c1ccc(-c2n[nH]c3c2oc2ccccc23)cc1`, the residual activity in experiment [1] is 61%; in experiment [2], 90%; in experiment [3], 48%; in [4], 71%; in [5] it was 51%; in experiment [6] it was 98%. Besides, the residual activity in [7] turned out to be 81%; in [8], 139%; in [9], 117%; in [10], 91%; in experiment [11] it was 85%; in experiment [12], 98%. Moreover, the residual activity was 96% in experiment [13], 90% (inactive) in [14], 79% in experiment [15] and 72% in experiment [16].
As to `COc1cc2ncnc(N3CCN(C(=O)Nc4ccc(Oc5ccccc5)cc4)CC3)c2cc1OC`, the residual activity in experiment [1] was 102%; in experiment [2], 79%; in experiment [3] it was 82%; in experiment [4], 79%; in [5], 71%; in experiment [6], 91%. The residual activity was 85% in experiment [7]; 116% in experiment [9]; 98% in experiment [10]; 74% in experiment [11]; 94% in experiment [12]; 108% in [13]. The residual activity in experiment [14] was 90% (inactive); in experiment [15] it was 99%; in [17] it was 102%; in experiment [16], 66%; in experiment [18] it was 103%; in experiment [19], 99%.
Turning to `CO[C@H]1[C@@H](OC)C[C@H](C)[C@@H](OC)C2=CC(=O)C=C(NC(=O)/C(C)=C/C=C/[C@H](OC)[C@@H](OC(N)=O)/C(C)=C/[C@@H]1C)C2=O`, the residual activity in experiment [1] came to 105%; in experiment [2] it was 88%; in [3], 78%; in [4] it was 78%; in [5] it was 76%; in experiment [7], 103%. For the same molecule, the residual activity in experiment [20] was 137%; in experiment [8] it was 113%; in [9] it was 106%; in experiment [10] it was 118%; in [11], 83%; in experiment [12], 100%. Besides, the residual activity is 98% in [13]; 92% (inactive) in experiment [14]; 71% in [15]; 119% in experiment [17]; 102% in experiment [16]; 102% in experiment [18]. In [19], the residual activity was 110%.
